Assay [1] can be described thus: NCI Yeast Anticancer Drug Screen. Data for the rad50 strain (AID 155).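 Note: 0% = growth of vehicle-only cultures of the same strain.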 As to conditions: S. cerevisiae rad50 strain growth inhibition; at 50.0 µM; stronger effect = higher value. Put shortly:
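Compounds were tested on a yeast strain with an engineered DNA damage repair alteration; the reported value is growth inhibition normalised to vehicle treatment.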

Assay [2] can be described thus: NCI Yeast Anticancer Drug Screen. Data for the mec2-1 strain (AID 157). As to conditions: S. cerevisiae mec2-1 strain, at 50.0 µM, stronger effect = higher value. Put shortly: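 Cells of the genetically defined mec2-1 yeast strain are incubated with test compound. Inhibition of growth is calculated against vehicle-treated controls.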
A short description of assay [3]: NCI Yeast Anticancer Drug Screen. Data for the sgs1 mgt1 strain (AID 161).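 Note: 0% = growth of cultures given vehicle only.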 Conditions: S. cerevisiae sgs1 mgt1 strain, at 50.0 µM, stronger effect = higher value. A digest of the protocol:
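Genetically altered yeast, compound exposure, growth inhibition relative to vehicle.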

The nature of assay [4]: NCI Yeast Anticancer Drug Screen. Data for the cln2 rad14 strain (AID 165).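 Note: 0% = growth equal to vehicle treated cultures.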 As to conditions: S. cerevisiae cln2 rad14 strain, at 50.0 µM, stronger effect = higher value. Put shortly:
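The screen exposed genetically defined yeast (cln2 rad14) to test compounds and scored growth inhibition relative to vehicle-treated controls.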

Assay [5] can be described thus: NCI Yeast Anticancer Drug Screen. Data for the bub3 strain (AID 167). As to conditions: S. cerevisiae bub3 mutant strain, at 50.0 µM, stronger effect = higher value. Put shortly:
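Growth of a checkpoint-deficient yeast mutant is measured after compound exposure. Values represent inhibition relative to vehicle.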

The nature of assay [6]: NCI Yeast Anticancer Drug Screen. Data for the mlh1 rad18 strain (AID 175). As to conditions: S. cerevisiae mlh1 rad18 strain growth inhibition; at 50.0 µM; stronger effect = higher value. A digest of the protocol: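 Compound-treated yeast growth, normalised to vehicle controls. Strain bears defined DNA repair mutations.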

Values joined by “and” are separate entries in the source; they are usually repeats but may differ in a detail not shown here. Identical values can stand only once. About 79,000 compounds went through this panel and 15% of them were active in at least one assay; those are over-represented in the sample as a whole. Unmarked numbers belong to inactive results. Active and inactive are the calls of the source. Cut-off read from the data, not from the text of the source: active = growth inhibition above about 70%; inactive = the rest.

`CCC(C)Sc1ccccc1OC(=O)NC` (centres undefined): the growth inhibition in assay [1] is -10.4%; in assay [2], 7.05%; in assay [3], 0.5%; in assay [4], -16.6%; in assay [5] it was 9.85%; in assay [6], 24.1%.
For `O=c1oc2ccccc2c(O)c1C(c1cnc2ccccc2c1)c1c(O)c2ccccc2oc1=O`, the growth inhibition is 33.4% in assay [1]; 40.2% in assay [2]; 12.7% in assay [3]; 26.2% in assay [4]; -5.7% in assay [5]; 47% in assay [6].
Consider `CC(=O)OC1(C#N)CC2OC1C1NC21` (centres undefined), for which the growth inhibition in assay [1] is 5.7%; in assay [2], -8.8%; in assay [3] it was 18.4%; in assay [4], 8.8%; in assay [5] it was -14.7%; in assay [6], -13%.
On to `CC1NCCc2c1[nH]c1cc(O)ccc21` (centres undefined), for which the growth inhibition in assay [1] is 4.55%; in assay [2], -10.9%; in assay [3] it was 5.5%; in assay [4], -9.2%; in assay [5] it was -21.5%; in assay [6] it was 3.1%.
As for `O=C(O)C(=O)C(Cl)Br` (centres undefined), the growth inhibition was 4.95% in assay [1]; -8.75% in assay [2]; -2.5% in assay [3]; -18% in assay [4]; 2.35% in assay [5]; 0.65% in assay [6].
`[Cl][Hg][c]1cccc(I)c1N=Nc1ccccc1`: the growth inhibition is 81.9% (active) in assay [1]; 21.3% in assay [2]; 66.2% in assay [3]; 4.9% in assay [4]; 2.25% in assay [5]; 69.8% in assay [6].
For `O=NNc1ncccn1`, the growth inhibition is -20.2% in assay [1]; -11.7% in assay [2]; 3.7% in assay [3]; 4.3% in assay [4]; -0.2% in assay [5]; -23% in assay [6].
For `Cc1ccc(NC(=O)C(=O)C2C(=O)NC(=O)NC2=O)cc1C`, the growth inhibition in assay [1] is -4.9%; in assay [2] it was -14.3%; in assay [3] it was -34.6%; in assay [4] it was 3.85%; in assay [5] it was -19.9%; in assay [6], -23.2%.
Regarding `C[C@]12CC[C@H]3[C@@H](CCC4=CC(=O)CC[C@@]43C)[C@@H]1CC[C@@H]2OC(=O)c1cccc2c(=O)c3ccccc3[nH]c12`, the growth inhibition in assay [1] was 30.6%; in assay [2], 73% (active); in assay [3] it was 82.1% (active); in assay [4], 34.2%; in assay [5], 71.2% (active); in assay [6], 4.1%.
`CC1(CCN)COC(c2ccccc2)(c2ccccc2)OC1` (tested in a mixture with another compound): the growth inhibition in assay [1] is 20.1%; in assay [2], 4.15%; in assay [3] it was -0.7%; in assay [4] it was 31.4%; in assay [5] it was 10.2%; in assay [6], 43.2%.
On to `CC(=O)Nc1nccs1.CC(=O)Nc1nccs1.[Cl][Pt][Cl]`, for which the growth inhibition was 9% in assay [1]; 5.25% in assay [2]; 8.8% in assay [3]; -1.55% in assay [4]; -1.45% in assay [5]; 5.1% in assay [6].
With `N=C(N)c1nn[nH]n1`, the growth inhibition was -18.9% in assay [1]; -5.25% in assay [2]; -19.8% in assay [3]; 1.75% in assay [4]; -7.05% in assay [5]; -27.3% in assay [6].
As to `CCN1C[C@]2(COC)[C@H](O)C[C@H](OC)[C@]34C1[C@H]([C@H](OC)[C@H]23)[C@]1(OC(C)=O)[C@H]2[C@@H](OC(=O)c3ccccc3)[C@](O)(C[C@H]24)[C@@H](OC)[C@@H]1O`, the growth inhibition is 14.6% in assay [1]; -4% in assay [2]; 5.8% in assay [3]; -6.85% in assay [4]; 24.9% in assay [5]; -69.3% in assay [6].
With `c1ccc2c(c1)sc1sc3c([n+]12)CCCC3`, the growth inhibition in assay [1] was 6.25%; in assay [2] it was -8.75%; in assay [3] it was -5.3%; in assay [4], -2.4%; in assay [5], -4.5%; in assay [6] it was -20.2%.
Consider `[N-]=[N+]=CC(=O)OCC(N)C(=O)O` (centres undefined), for which the growth inhibition was 4.5% in assay [1]; -12.8% in assay [2]; -5.35% in assay [3]; 14.1% in assay [4]; -6.7% in assay [5]; -0.6% in assay [6].
Turning to `COC(=O)C1C(O)C(C)C(O)C(C)/C=C\C=C(C)C(=O)Nc2c(C)c(OC(C)=O)c3c(c2O)C(=O)C(C)=C2OCOC(=C23)C(C)=CC(C)(O)C(O)C(C)C1O` (centres undefined), the growth inhibition in assay [1] is 11.9% and -16.8% and 23.8%; in assay [2] it was -15.7% and -27.9% and -5.4%; in assay [3], 12.1% and -26.9% and 3.05%; in assay [4], -10.2% and -5.2% and 9.2%; in assay [5], 26.9% and -13.5% and 10%; in assay [6], 16.6% and -24.6% and 19.4%.
Regarding `CCCCCCCCCCNP(=S)(NCCCCCCCCCC)c1ccccc1`, the growth inhibition in assay [1] was 26.8%; in assay [2], 4.7%; in assay [3], 27.9%; in assay [4], -19.8%; in assay [5], -14.8%; in assay [6], 2.6%.
With `CNC(C)(C)Cc1ccc(Cl)cc1`, the growth inhibition in assay [1] is 33.5%; in assay [2] it was 10.8%; in assay [3], 27.9%; in assay [4], 24.9%; in assay [5], 4.6%; in assay [6] it was -0.45%.
Consider `CC(C)=C(OP1(=S)OCCN1C)C(C)(C)C(=O)N(C)C` (centres undefined), for which the growth inhibition is -2.6% in assay [1]; -3.65% in assay [2]; -1.9% in assay [3]; 12.8% in assay [4]; 11.9% in assay [5]; 4.45% in assay [6].

These data come from PubChem BioAssay (NCI).
